Laboratory results reported in the supplement of paper PMC11732987, “Enantioselective OTUD7B fragment discovery through chemoproteomics screening and high-throughput optimisation” (Communications Chemistry, 2025).

Tests used:
Assay in all cases: log2 ratio of Biotin-Ahx-Ub-VS probe labelling (fragment/DMSO); higher = less target engagement (more negative = stronger competition), active = hit call of the paper (q ≤ 0.05, log2 ratio ≤ -1)
Conditions in all cases: compound concentration: 200 uM; treatment time: 3 h
[1] = biological target: USP34 (UniProt Q70CQ2)
Method in brief: (§1)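 Fragment (200 µM) or vehicle was incubated for 3 h with triplicate HEK293T lysate samples of 495 µg, which were then treated with Biotin-Ahx-Ub-VS at 0.5 µM final for 1 h. Labelled DUBs were enriched on NeutrAvidin, digested with LysC and trypsin, and analysed by diaPASEF LC-MS/MS. Values are average log2 fragment/vehicle ratios from an unpaired t-test on global-median-normalised Spectronaut label-free quantities, using proteins with ≥2 unique peptides.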

[2] = biological target: T1, USP36 (UniProt Q9P275)
T1 sequence (whole entry): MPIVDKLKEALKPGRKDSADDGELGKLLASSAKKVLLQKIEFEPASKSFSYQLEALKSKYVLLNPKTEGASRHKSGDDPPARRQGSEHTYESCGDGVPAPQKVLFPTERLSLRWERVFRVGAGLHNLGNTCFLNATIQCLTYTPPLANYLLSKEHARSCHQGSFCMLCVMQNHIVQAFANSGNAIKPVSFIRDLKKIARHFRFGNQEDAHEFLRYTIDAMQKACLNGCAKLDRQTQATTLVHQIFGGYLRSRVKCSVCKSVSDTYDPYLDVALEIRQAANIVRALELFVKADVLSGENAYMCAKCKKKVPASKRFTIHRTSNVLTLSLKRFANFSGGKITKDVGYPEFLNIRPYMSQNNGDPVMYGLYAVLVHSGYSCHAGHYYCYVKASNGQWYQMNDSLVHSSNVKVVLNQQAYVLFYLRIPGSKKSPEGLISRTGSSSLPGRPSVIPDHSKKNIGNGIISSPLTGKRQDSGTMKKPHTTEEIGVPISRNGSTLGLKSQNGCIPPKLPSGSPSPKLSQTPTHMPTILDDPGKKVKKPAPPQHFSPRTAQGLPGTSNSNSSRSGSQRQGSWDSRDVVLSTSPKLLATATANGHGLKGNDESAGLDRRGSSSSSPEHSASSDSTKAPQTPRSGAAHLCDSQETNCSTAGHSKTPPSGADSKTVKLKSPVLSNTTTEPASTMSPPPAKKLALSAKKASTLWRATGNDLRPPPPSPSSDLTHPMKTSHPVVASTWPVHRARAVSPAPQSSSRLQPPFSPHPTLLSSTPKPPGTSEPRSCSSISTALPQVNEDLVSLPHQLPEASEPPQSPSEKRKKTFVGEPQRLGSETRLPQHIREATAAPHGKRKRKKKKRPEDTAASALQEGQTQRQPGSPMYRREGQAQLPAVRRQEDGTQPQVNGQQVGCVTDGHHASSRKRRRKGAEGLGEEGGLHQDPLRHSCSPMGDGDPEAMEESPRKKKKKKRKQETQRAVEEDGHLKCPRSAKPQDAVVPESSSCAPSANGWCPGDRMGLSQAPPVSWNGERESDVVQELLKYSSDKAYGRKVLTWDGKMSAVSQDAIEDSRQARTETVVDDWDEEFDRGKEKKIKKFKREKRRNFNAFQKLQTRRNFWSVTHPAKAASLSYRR
Method in brief: as §1

[3] = biological target: T2, USP38 (UniProt Q8NB14)
T2 sequence (whole entry): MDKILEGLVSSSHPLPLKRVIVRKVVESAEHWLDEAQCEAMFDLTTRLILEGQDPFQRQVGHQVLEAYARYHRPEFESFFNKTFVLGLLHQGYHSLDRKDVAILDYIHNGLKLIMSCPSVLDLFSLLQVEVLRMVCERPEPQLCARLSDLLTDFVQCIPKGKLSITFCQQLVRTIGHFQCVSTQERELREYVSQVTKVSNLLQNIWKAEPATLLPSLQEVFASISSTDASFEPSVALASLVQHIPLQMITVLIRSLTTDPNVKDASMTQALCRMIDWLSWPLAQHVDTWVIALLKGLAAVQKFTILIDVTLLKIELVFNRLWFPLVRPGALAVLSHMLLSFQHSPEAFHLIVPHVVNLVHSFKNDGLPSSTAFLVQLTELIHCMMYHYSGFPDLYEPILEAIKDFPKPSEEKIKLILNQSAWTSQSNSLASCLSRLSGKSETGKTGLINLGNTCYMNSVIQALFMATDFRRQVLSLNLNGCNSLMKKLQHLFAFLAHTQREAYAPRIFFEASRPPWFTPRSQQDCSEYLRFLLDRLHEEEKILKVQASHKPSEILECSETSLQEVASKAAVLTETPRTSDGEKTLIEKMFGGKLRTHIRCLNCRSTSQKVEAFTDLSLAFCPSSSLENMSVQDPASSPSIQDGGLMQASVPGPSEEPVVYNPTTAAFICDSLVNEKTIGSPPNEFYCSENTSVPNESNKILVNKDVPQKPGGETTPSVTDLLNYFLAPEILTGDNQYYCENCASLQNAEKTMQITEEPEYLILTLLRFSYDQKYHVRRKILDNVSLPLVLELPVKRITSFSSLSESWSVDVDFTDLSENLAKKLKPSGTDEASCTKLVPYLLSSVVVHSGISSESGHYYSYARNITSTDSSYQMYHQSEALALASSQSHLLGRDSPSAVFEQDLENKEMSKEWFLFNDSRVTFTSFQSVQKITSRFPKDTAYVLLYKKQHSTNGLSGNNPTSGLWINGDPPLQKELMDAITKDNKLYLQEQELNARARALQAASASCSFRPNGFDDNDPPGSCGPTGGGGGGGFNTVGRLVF
Method in brief: as §1

[4] = biological target: T3, USP39 (UniProt Q53GS9)
T3 sequence (whole entry): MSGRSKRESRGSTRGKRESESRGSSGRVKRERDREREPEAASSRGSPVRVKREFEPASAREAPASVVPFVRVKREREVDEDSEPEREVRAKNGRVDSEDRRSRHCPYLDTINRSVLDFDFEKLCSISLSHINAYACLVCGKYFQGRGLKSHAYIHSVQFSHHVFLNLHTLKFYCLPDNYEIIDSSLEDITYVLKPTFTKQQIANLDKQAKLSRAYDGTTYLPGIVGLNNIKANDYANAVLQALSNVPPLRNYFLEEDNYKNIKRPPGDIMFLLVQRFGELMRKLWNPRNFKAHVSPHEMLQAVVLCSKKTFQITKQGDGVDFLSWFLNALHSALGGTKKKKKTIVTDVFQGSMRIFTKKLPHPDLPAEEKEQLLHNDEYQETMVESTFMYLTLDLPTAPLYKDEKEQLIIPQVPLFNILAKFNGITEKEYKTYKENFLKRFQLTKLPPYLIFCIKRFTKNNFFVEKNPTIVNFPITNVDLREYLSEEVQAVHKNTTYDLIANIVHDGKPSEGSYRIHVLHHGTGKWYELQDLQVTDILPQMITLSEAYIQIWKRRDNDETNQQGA
Method in brief: as §1

[5] = biological target: T4, USP4 (UniProt Q13107)
T4 sequence (whole entry): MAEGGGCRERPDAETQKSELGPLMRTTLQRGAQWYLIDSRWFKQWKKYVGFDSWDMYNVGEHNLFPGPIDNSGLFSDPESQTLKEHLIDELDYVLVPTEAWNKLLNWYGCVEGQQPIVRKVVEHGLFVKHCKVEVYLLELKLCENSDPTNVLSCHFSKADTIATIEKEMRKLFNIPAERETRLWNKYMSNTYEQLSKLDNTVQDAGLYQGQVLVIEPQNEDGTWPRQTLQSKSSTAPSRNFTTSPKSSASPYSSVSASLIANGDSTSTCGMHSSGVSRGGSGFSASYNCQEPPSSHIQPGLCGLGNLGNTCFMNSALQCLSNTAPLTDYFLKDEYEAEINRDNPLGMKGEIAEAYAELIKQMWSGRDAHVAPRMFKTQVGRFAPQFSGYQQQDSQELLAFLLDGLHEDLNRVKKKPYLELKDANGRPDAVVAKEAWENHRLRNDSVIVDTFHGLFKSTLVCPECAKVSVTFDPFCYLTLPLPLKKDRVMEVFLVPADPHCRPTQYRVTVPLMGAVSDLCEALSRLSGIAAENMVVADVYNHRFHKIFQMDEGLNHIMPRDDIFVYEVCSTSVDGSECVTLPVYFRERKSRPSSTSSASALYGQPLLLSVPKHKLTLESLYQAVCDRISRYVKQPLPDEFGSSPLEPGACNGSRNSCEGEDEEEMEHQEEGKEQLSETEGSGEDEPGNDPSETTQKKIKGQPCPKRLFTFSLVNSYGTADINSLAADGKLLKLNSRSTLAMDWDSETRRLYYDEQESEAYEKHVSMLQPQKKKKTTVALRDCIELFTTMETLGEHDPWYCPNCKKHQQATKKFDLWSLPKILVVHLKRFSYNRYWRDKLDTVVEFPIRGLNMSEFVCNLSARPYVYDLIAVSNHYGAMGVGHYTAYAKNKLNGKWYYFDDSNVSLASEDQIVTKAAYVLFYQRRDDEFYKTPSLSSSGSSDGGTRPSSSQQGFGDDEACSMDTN
Method in brief: as §1

Measured: log2 ratio of Biotin-Ahx-Ub-VS probe labelling

Sequence of USP34 (Q70CQ2 whole entry, the tested form may be a part): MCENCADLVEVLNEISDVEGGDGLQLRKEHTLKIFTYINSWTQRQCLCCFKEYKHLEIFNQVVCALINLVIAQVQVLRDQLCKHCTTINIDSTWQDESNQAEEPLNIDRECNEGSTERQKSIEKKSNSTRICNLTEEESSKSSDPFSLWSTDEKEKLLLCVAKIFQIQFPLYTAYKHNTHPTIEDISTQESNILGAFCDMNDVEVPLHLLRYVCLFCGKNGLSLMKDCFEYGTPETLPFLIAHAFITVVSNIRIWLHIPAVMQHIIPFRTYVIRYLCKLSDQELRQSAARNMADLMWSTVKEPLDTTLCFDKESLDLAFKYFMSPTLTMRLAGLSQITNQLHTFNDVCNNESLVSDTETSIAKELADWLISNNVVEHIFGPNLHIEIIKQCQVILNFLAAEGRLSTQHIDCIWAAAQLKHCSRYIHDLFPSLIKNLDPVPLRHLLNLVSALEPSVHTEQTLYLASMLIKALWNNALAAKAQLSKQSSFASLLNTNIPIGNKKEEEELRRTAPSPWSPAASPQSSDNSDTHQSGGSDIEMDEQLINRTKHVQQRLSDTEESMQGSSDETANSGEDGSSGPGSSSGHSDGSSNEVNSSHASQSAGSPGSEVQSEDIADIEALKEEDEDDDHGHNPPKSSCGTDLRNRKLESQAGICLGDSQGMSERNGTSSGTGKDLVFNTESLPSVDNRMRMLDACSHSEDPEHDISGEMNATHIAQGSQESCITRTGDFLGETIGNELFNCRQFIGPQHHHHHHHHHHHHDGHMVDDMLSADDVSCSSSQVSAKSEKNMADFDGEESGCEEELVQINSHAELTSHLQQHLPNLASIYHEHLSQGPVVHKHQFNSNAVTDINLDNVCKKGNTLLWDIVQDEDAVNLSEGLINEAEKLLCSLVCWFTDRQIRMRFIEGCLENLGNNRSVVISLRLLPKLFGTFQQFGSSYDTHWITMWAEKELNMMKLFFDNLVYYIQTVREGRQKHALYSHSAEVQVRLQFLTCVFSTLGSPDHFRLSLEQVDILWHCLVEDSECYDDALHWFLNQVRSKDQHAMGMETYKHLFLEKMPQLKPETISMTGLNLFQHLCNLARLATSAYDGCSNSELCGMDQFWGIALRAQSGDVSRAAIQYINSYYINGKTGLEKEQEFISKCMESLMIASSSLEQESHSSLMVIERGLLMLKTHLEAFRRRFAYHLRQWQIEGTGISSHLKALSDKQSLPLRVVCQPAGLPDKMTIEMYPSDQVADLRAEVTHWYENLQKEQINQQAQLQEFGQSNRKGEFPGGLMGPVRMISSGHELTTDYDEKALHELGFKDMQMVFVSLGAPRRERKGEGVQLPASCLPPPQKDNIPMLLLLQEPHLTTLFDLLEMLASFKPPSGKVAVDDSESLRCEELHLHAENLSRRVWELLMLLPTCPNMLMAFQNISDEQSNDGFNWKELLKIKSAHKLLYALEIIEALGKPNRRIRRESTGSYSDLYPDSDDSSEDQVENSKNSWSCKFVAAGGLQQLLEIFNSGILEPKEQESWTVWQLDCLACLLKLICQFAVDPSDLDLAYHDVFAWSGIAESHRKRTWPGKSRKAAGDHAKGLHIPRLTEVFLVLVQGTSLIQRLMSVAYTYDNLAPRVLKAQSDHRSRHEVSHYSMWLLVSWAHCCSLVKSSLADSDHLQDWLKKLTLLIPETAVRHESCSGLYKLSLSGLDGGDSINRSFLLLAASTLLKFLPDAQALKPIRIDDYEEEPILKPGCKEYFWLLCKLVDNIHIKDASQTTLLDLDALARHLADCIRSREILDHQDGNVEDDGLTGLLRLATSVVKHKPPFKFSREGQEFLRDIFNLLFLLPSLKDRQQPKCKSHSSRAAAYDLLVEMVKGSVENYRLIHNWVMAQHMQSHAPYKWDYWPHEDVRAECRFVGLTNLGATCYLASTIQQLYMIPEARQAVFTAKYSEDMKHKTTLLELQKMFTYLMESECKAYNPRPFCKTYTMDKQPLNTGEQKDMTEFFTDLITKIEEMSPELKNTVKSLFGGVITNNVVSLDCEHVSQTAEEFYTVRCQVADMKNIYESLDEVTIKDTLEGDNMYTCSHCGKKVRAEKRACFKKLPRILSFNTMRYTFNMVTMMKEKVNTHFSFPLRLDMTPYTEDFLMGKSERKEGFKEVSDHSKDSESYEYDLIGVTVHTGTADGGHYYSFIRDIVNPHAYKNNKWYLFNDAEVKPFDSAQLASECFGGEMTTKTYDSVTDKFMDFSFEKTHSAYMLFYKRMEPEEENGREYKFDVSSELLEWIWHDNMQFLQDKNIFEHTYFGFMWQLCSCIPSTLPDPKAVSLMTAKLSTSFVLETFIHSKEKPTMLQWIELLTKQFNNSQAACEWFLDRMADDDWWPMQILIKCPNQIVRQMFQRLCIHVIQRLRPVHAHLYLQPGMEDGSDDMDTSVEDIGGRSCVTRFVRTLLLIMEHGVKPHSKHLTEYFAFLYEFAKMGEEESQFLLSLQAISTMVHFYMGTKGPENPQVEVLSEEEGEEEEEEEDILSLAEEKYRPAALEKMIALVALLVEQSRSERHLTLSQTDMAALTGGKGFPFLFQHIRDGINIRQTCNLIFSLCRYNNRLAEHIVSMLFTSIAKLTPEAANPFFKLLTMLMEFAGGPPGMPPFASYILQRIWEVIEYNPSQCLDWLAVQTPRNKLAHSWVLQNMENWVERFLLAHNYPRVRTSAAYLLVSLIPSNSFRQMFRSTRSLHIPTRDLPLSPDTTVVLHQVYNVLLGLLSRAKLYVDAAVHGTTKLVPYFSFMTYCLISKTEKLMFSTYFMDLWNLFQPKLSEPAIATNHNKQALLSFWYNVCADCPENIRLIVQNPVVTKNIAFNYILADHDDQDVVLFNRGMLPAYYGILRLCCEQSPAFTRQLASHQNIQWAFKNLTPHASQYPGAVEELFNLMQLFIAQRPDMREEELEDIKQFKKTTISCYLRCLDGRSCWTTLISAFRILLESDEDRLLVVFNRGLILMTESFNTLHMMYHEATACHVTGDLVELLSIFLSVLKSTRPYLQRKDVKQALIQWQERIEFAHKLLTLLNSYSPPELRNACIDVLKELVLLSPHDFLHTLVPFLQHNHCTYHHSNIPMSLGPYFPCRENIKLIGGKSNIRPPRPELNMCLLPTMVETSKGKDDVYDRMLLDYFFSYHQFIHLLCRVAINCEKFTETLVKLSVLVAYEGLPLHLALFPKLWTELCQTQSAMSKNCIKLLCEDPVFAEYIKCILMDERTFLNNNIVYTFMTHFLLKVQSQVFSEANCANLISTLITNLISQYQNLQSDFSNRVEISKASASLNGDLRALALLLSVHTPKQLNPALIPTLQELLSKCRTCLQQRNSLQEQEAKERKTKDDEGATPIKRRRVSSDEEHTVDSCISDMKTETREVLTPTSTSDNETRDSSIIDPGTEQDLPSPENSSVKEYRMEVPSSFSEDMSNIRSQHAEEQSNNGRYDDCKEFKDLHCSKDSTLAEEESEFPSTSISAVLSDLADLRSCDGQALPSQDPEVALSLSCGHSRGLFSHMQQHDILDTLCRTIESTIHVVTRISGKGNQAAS

O=C(CCl)Nc1cc2c(cc1Cl)OCCO2
inactive: [1] -0.393 | [2] 0.206 | [3] -0.183 | [4] -0.137 | [5] 0.122
